Test results: PubChem BioAssay (EPA / NIEHS)
Results filed as inconclusive are left out. Active and inactive are the calls of the source. The calls were made as follows: active = hit-call score of the fitted dose curve at least 0.9, where 1 is the maximum; inconclusive = response in the unintended direction; inactive = score below 0.9.

These compounds were tested against Cellular tumor antigen p53 (Homo sapiens) (UniProt P04637) (assay: TOX21_p53_BLA_p4_ratio: Tox21 HCT-116 p53 Agonism Beta-lactamase Assay, Ratio, Phase 4 (AID 2283601)).
Chain of Cellular tumor antigen p53 (Homo sapiens) (P04637 whole entry, looked up): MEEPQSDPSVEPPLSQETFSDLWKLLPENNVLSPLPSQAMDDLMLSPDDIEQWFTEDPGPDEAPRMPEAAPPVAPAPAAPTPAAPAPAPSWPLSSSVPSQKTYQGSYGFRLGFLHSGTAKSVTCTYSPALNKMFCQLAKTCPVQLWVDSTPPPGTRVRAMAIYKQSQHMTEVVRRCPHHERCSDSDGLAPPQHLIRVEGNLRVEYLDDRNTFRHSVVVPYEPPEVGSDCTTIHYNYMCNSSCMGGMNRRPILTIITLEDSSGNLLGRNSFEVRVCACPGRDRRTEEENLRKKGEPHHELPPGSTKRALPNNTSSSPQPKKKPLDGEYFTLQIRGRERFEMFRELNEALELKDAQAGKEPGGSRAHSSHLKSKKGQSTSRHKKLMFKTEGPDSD
In short: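 HCT-116 p53 beta-lactamase reporter cells (4000/well) preincubated 5 h, then compound (217-fold dilution of DMSO stock) for 16 h at 37C. CCF4-AM substrate added 2 h at room temperature; 460/530 nm emission ratio fitted upward versus DMSO.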
In the case of `CCCCS(=O)(=O)N[C@@H](Cc1ccc(OCCCCC2CCNCC2)cc1)C(=O)O`, the outcome is reported as “inactive”.
With `COc1ccc(C2CNC(=O)C2)cc1OC1CCCC1` (stereo not drawn) the outcome was “inactive”.
For `Cc1cccc(C)c1N(CCCc1cccnc1)C(=O)C(C)N` (stereo not drawn), the outcome was “inactive”.
For `CC(C)(C)N(CCO)CCO`, the outcome was “inactive”.
With `CCCCc1ncc(/C=C(\Cc2cccs2)C(=O)O)n1Cc1ccc(C(=O)O)cc1` the outcome was “inactive”.
For `Cn1c(N)nc2nc[nH]c2c1=O`, the outcome was “inactive”.
For `CCCCC(CC)COC(=O)CC#N` (stereo not drawn), the outcome was “inactive”.
In the case of `CCC(=O)c1cccc(Cl)c1`, the outcome is reported as “inactive”.
With `Cc1ccc(NC(N)=O)cc1` the outcome was “inactive”.
For `Nc1ncnc2c1ncn2CCOCP(=O)(O)O`, the outcome was “inactive”.
With `CCCCC/C=C\C/C=C\CCCCCCCC(=O)NC(C)c1ccccc1` (stereo not drawn) the outcome was “inactive”.
`O=C(O)/C=C/c1cnc[nH]1` was tested, and the outcome was “inactive”.
`OC1CCCc2ccccc21` (stereo not drawn) was tested, and the outcome was “inactive”.
In the case of `CCOC(=O)C(C)(C)C`, the outcome is reported as “inactive”.
`ONc1ccccc1` was tested, and the outcome was “inactive”.
For `CCCCOCCOC(=O)CCCCCCCCC(=O)OCCOCCCC`, the outcome was “inactive”.
For `CCNS(=O)(=O)c1ccc(C)cc1`, the outcome was “inactive”.
For `c1ccc2cnncc2c1`, the outcome was “inactive”.
